# Source: PubChem BioAssay
# Activity calls are given as the source filed them. Unless noted, how the calls were made is not given here.
# Key:
# [1] = tested on: XIP peptide (Xip251-270) binding; assay: XIP fragment 251-270 binding compounds – biochemical, small-molecule microarray, fluorescence 635/667 nm, 0.1 µg/mL protein, primary screen (AID 1182); details: fluorescent protein binding, 635 nm, higher = more signal, called active from +8 up or from −8 down
# XIP peptide (Xip251-270) = assay: compounds binding XIP fragment 251-270 – biochemical, small-molecule microarray, fluorescence 635/667 nm, 0.5 µg/mL protein, primary screen (AID 1183); details: fluorescence 635 nm, higher = more signal
# [2] = blood-stage malaria parasite viability loss – strain 3D7, DAPI fluorescence, 100 nL, primary screen (AID 1184);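 further: parasites grown inside human red blood cells in medium with human serum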; details: P. falciparum 3D7 growth, 3 d, higher = more signal
# [3] = biological target: Homeobox protein Hox-A13 (Mus musculus) (UniProt Q62424); assay: disruptors of Hoxa13 oligonucleotide interaction – biochemical, fluorescence polarization, labeled oligonucleotide, primary screen (AID 1185); details: Hoxa13:DNA binding, 15 min, higher = more signal, called active from +8 up or from −8 down
# Sequence of Homeobox protein Hox-A13 (Mus musculus) (Q62424 whole entry, looked up): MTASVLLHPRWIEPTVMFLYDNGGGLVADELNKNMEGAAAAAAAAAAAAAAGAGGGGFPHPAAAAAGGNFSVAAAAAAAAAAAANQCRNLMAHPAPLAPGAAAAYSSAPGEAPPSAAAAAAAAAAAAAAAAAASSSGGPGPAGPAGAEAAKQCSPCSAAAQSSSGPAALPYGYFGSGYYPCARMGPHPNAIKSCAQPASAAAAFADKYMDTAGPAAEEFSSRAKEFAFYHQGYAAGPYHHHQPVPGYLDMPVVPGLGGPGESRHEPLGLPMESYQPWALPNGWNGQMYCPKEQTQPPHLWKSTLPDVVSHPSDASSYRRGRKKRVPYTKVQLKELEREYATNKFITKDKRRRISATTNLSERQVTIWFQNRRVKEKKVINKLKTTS
# [4] = blockers of DNA damage checkpoint Chk1 activation – imaging, HeLa, hydroxyurea, phospho-Chk1 antibody, percent positive cells, primary screen (AID 1186); details: hydroxyurea-induced phospho-Chk1 immunofluorescence imaging, higher = more signal
# [5] = blockers of DNA damage checkpoint Chk1 activation – imaging, HeLa, hydroxyurea, phospho-Chk1 nuclear intensity, primary screen (AID 1187); details: hydroxyurea-induced phospho-Chk1 immunofluorescence imaging, higher = more signal
Structure (SMILES),composite z-score [1],composite z-score (XIP peptide (Xip251-270)),z-score [2],z-score [3],z-score [4],z-score [5]
O=C(NC1CC1)[C@@H]1c2ccccc2C(=O)N(Cc2ccc(OC(F)(F)F)cc2)[C@H]1c1ccc(CO)cc1,2.46 (inactive),0.0303,0.599,-3.51 (inactive),-0.453 (inactive),-0.577 (inactive)
CC1=C([C@H](O)CCc2ccccc2)[C@H](CO)n2c(=O)n(-c3ccccc3)c(=O)n2C1,-0.611 (inactive),0.754,0.0483,-2.24 (inactive),-0.773 (inactive),-0.906 (inactive)
CCCN1C(=O)[C@]2(CCC(=O)OC(C)(C)C)N=C(c3ccc(OCCCO)cc3)O[C@@H]2c2ccccc21,0.55 (inactive),0.601,-2.33,-3.37 (inactive),-0.292 (inactive),-0.312 (inactive)
COC(=O)C(CC#Cc1ccc2c(c1)[C@]1(C(=O)N2)[C@H](c2ccc(OCCO)cc2)N2[C@H](c3ccccc3)[C@H](c3ccccc3)OC(=O)[C@H]2[C@@H]1C(=O)N1CCCCCCC1)C(=O)OC,2.15 (inactive),0.812,-2.24,-14.6 (active),-0.224 (inactive),-0.197 (inactive)
COCCCNC(=O)[C@@]1(Sc2ccc(C)cc2)CC(=O)N(Cc2ccccc2C(F)(F)F)[C@@H]1c1ccc(CO)cc1I,0.814 (inactive),-0.251,-0.284,-2.03 (inactive),0.26 (inactive),0.204 (inactive)
CCCC=C(CCC)[C@@H](NC(=O)c1ccc(C(F)(F)F)cc1)c1ccc(C(F)(F)F)cc1,0.237 (inactive),0.541,-0.702,-3.88 (inactive),-0.136 (inactive),-0.377 (inactive)
O=C1O[C@@H](c2ccccc2)[C@@H](c2ccccc2)N2[C@@H](c3ccc(OCCO)cc3)[C@]3(C(=O)Nc4ccc(C#CC5(O)CCCCCC5)cc43)[C@@H](C(=O)Nc3nc4ccccc4s3)[C@H]12,0.813 (inactive),0.667,-1.59,1.03 (inactive),0.234 (inactive),0.42 (inactive)
COCCOC(=O)N1C(=O)[C@@]2(c3ccccc31)[C@H](c1ccc(O)cc1)N1[C@H](c3ccccc3)[C@H](c3ccccc3)OC(=O)[C@H]1[C@@H]2C(=O)N1CCCCCCC1,4.66 (inactive),0.91,-1.01,0.899 (inactive),-0.0437 (inactive),0.157 (inactive)
O=C1N(Cc2ccccc2)c2ccccc2C[C@@]12COC(c1ccc(OCCCO)cc1)=N2,1.45 (inactive),0.308,-2.23,-5.21 (inactive),0.0438 (inactive),0.311 (inactive)
O=C1c2ccccc2[C@@]2(Cc3ccccc3N(Cc3ccccc3)C2=O)[C@H](c2ccc(CO)cc2)N1Cc1ccccc1Cl,0.0408 (inactive),0.311,0.689,-0.299 (inactive),-0.0672 (inactive),0 (inactive)
C=CCC(OC(C)=O)[C@@H]1[C@@H](N(Cc2cc3ccccc3o2)C(=O)Cc2ccc(OC)cc2)c2cc(OCCCO)ccc2N1C(=O)c1ccc2ccccc2n1 (some centres undefined),-0.206 (inactive),-0.454,-2.17,-2.1 (inactive),0.16 (inactive),0.158 (inactive)
CC(C)(C)N1CC=CC23O[C@@H]4/C=C\CCCOC(=O)C4[C@H]2C(=O)N(CCCCCO)[C@@H]3C1=O (some centres undefined),0.176 (inactive),-1.03,1.91,-4.34 (inactive),0.395 (inactive),0.144 (inactive)
C=CCC(OC(C)=O)[C@@H]1[C@@H](N(Cc2cc3ccccc3o2)C(=O)c2cccc3ccccc23)c2cc(OCCCO)ccc2N1C(=O)c1ccc2ccccc2n1 (some centres undefined),-0.667 (inactive),0.202,-1.99,-1.2 (inactive),-0.0897 (inactive),0.0983 (inactive)
C=C(CCCC)/C(=C/C[C@@H](OC(C)=O)c1ccc(CO)o1)c1cnc2ccccc2c1,0.714 (inactive),0.811,-1.38,-4.99 (inactive),0.196 (inactive),-0.109 (inactive)
CCCCC(O)C1C=CC2C(=O)N(c3ccccc3)C(=O)C2N1Nc1ccc(C#N)cc1 (centres undefined),1 (inactive),0.109,0.832,-3.62 (inactive),0.194 (inactive),0.404 (inactive)
CC[C@@H]1C=C(C(=O)O)[C@H](c2ccc(OC)cc2)N1S(=O)(=O)c1ccc(C)cc1,1.98 (inactive),0.129,2.03,-2.62 (inactive),-0.745 (inactive),-1.26 (inactive)
Cc1ccc(S[C@]2(C(=O)NCc3ccccc3)CC(=O)N(Cc3ccccc3C(F)(F)F)[C@@H]2c2ccc(CO)cc2)cc1,0.903 (inactive),0.599,0.78,0.0133 (inactive),-0.51 (inactive),-0.393 (inactive)

Structure (SMILES),composite z-score [1],composite z-score (XIP peptide (Xip251-270)),z-score [2],z-score [3],z-score [4],z-score [5]
C=C(CCCC)/C(=C/C[C@H](OC(=O)c1ccncc1)c1ccccc1OCCO)c1cc(C(=O)OC)ccc1OC,0.578 (inactive),0.0792,-3.07,-4.22 (inactive),-1.15 (inactive),-0.733 (inactive)
CN(C)C(=O)[C@@]1(Cc2ccccc2CN=[N+]=[N-])COC(c2ccc(OCCCO)cc2)=N1,0.182 (inactive),0.62,-2.08,-5.02 (inactive),-0.439 (inactive),-0.521 (inactive)
CN(C)CCCC[C@@H]1NC(=O)[C@H]2C[C@@H](C(=O)O)[C@@H](c3ccc(O)cc3)N2C1=O,3.67 (inactive),0.843,-0.947,-1.63 (inactive),0.7 (inactive),0.571 (inactive)
CCCCC(=C=CC[C@H](O)c1ccc(CO)o1)CCO,0.234 (inactive),0.552,1.13,-4.55 (inactive),0.818 (inactive),0.392 (inactive)
O=C1[C@H]2C=C(I)[C@H](C[C@@H]2c2ccccc2)[C@@]12CO2,-0.432 (inactive),-0.321,1.46,-1.96 (inactive),-0.428 (inactive),-0.0968 (inactive)
COCCn1c(C(=O)N(C)C)cc2c1C[C@H]1CN(C(=O)c3ccccc3)[C@@](Cc3ccc(OC)cc3)(C(=O)OC)[C@@H]21,0.116 (inactive),0.435,-1.45,-3.91 (inactive),0.688 (inactive),0.542 (inactive)
CCCNC(=O)[C@@]1(Sc2ccc(C)cc2)CC(=O)N(Cc2ccccc2Cl)[C@@H]1c1ccc(CO)cc1I,0.263 (inactive),0.157,-0.0495,-2.99 (inactive),0.242 (inactive),0.677 (inactive)
COC(=O)[C@@]1(Cc2ccc(F)cc2)[C@H]2c3cc(C(=O)N4CCCC4)n(Cc4cc(F)cc5c4OCOC5)c3C[C@H]2CN1C(=O)c1ccccc1,0.602 (inactive),0.53,-1.6,-4.07 (inactive),-0.142 (inactive),-0.121 (inactive)
CC1CC/C=C\[C@H]2OC34C=CCN(CCN5CCOCC5)C(=O)[C@H]3N(CCCO)C(=O)[C@@H]4C2C(=O)O1 (some centres undefined),0.537 (inactive),-0.868,-0.246,-6.46 (inactive),0.58 (inactive),0.667 (inactive)
COC(=O)[C@@]1(Cc2ccc(F)cc2)[C@H]2c3cc(C(=O)N4CCCC4)n(Cc4ccccn4)c3C[C@H]2CN1C(=O)c1ccccc1,0.224 (inactive),0.769,-1.68,-4.98 (inactive),0.0348 (inactive),-0.0643 (inactive)
COCCOC(=O)N1C(=O)[C@@]2(c3cc(C#CCC(C(=O)OC)C(=O)OC)ccc31)[C@H](C(=O)Nc1nc3ccccc3s1)[C@H]1C(=O)O[C@H](c3ccccc3)[C@H](c3ccccc3)N1[C@@H]2c1ccc(O)cc1,0.224 (inactive),0.599,-1.52,-1.93 (inactive),0.119 (inactive),0.359 (inactive)
Cc1ccc(S[C@]2(C(=O)NC(C)C)CC(=O)N(C3CCCCC3)[C@@H]2c2ccc(CO)cc2I)cc1,0.814 (inactive),0.864,-1.31,-4.43 (inactive),0.243 (inactive),0.202 (inactive)
CCCc1cc2c(n1CCc1ccc(Cl)cc1)C(C)C1CN(C(=O)c3ccccc3)C(C)(C(=O)OC)C21 (centres undefined),-0.573 (inactive),0.201,-1.18,-5.05 (inactive),0.853 (inactive),0.692 (inactive)
CC(C)=CCCC(C)=CC(O)C1C=CC2C(=O)NC(=O)C2N1Nc1ccccn1 (centres undefined),0.113 (inactive),0.628,0.563,-4.67 (inactive),0.282 (inactive),-0.0205 (inactive)
COC(=O)[C@@]1(Cc2ccc(OC)cc2)[C@H]2c3cc(C(=O)N4CCCC4)n(Cc4c(CO)[nH]cc(C)c4=O)c3C[C@H]2CN1C(=O)c1ccccc1,1.1 (inactive),0.523,-1.56,-5.39 (inactive),-0.166 (inactive),0.0081 (inactive)
O=C1C2C=CC(C(O)c3cccs3)N(Nc3ccc([N+](=O)[O-])cc3)C2C(=O)N1c1ccccc1 (centres undefined),0.396 (inactive),-0.0032,-0.965,-4.16 (inactive),-0.479 (inactive),-0.779 (inactive)
O=C(N1CCOCC1)[C@@]1(Cc2ccccc2)COC(c2ccc(OCCCO)cc2)=N1,0.509 (inactive),0.52,-1.99,-5.19 (inactive),-0.42 (inactive),-0.504 (inactive)
